HT1080 IDH1KD tx: toxicity to HT-1080 IDH1 knockdown cells (counter line). HT-1080 IDH1 knockdown viability, ATP luminescence, 48 h. Potency, µM (series often up to 46.1 µM), most hits filed as cytotoxic. actives 2% (n = 360,000)
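IDH1KD HT-1080 cells, 750/well, RPMI + 5% FBS; compound pinned after 2 h settling; 48 h, 37 °C; CellTiter-Glo luminescence; % activity normalised to DMSO and no-cell wells; curves fitted, classed by r2 and efficacy.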
HT1080NT lethal: kills 2HG-producing HT-1080-NT fibrosarcoma cells; HT-1080-NT fibrosarcoma viability, CellTiter-Glo ATP luminescence, 48 h; Potency, µM (doses to about 46.1 µM), actives largely listed as cytotoxic; actives 1.6% (n = 360,000); AID 686970;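 also: NT is the 2HG producing partner of a matched IDH1 knockdown line; nearly all actives have a fitted effect of over 55% in size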
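Toxicity toward the 2HG-producing NT line was scored as %Activity, normalised to DMSO and no-cell wells, from CellTiter-Glo luminescence after 48 hours' treatment.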
DT40 TDP1 CPT: DT40-hTDP1 cell growth loss with CPT; actives 12% (n = 420,000); Potency, µM (titrated, usually from 46.2 µM), actives largely listed as inhibitors; chicken DT40 Tdp1-/-;hTDP1 cells + 20 nM CPT, ATP luminescence, 48 h; also: nearly all actives have a fitted effect of over 55% in size
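Chicken DT40 Tdp1-/- cells stably complemented with human TDP1 were seeded at 400 cells/well in medium containing 20 nM camptothecin, exposed to pin-transferred compounds, and grown at 37 °C for at least 48 hr. Viability was read as ATP luminescence.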
IL-1B inflam inh: inhibitors of inflammasome signaling (IL-1 beta secretion); THP-1 LPS/ATP IL-1B secretion, AlphaLISA, 16 h; hits give low values; activity change, % at 57.5 µM; actives 4.7% (n = 360,000); AID 743279; in the data active = activity change below about -50%; inconclusive = mostly about -30% to -49%
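Secreted IL-1B measured by AlphaLISA bead assay after 16 h compound exposure of THP-1 cells; compounds (final up to 57.5 uM) added 1 h before LPS (250 ng/mL) and ATP (1.25 mM) stimulation; lower signal means less secretion.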
DT40 TDP1 no CPT: qHTS for Inhibitors of human tyrosyl-DNA phosphodiesterase 1 (TDP1): qHTS in cells in absence of CPT | DT40 Tdp1-/- hTDP1 cells, no CPT, ATP luminescence, 48 h | Potency, µM (top dose mostly 46.2 µM), actives largely listed as inhibitors | actives 15% (n = 420,000) | AID 686978, 2013; also: nearly all actives have a fitted effect of over 55% in size
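DT40 Tdp1-/-;hTDP1 cells, no CPT (DMSO vehicle only), 400 cells/well; compounds pin-transferred; ≥48 hr, 37 °C; CellTiter-Glo 30 min RT dark, luminescence read.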
Numbers stand for hits; – = inactive; ? = inconclusive; · = no result shown; ! = repeats disagree; [ ] = remark or other dose. Sampled rows, rich in hits. Any-hit rate of the full collection: about 19%. Unless noted, calls follow the shape of the dose curve; as a rule, active = well fitted curve in the direction sought with a large enough effect; inconclusive = small, poorly fitted or top-dose-only effect, or another doubt; inactive = no such curve, though single readings can be large; an effect the other way counts as inactive or inconclusive.

SMILES	HT1080 IDH1KD tx	HT1080NT lethal	DT40 TDP1 CPT	IL-1B inflam inh	DT40 TDP1 no CPT
Cc1cc(OC(=O)N(C)C)nc(SCc2c(Cl)cccc2Cl)n1	?	–	–	–	?
COc1ccc(CC(C)NCCC(c2ccccc2)c2ccccc2)cc1 (centres undefined)	–	–	13µM	-71	16µM
COC(=O)C1=C(c2ccc(F)cc2OCc2ccccc2)C[C@@H]2CC[C@H]1N2C(=O)NCCOc1ccc(OC)cc1	–	–	?	?	16µM
COc1cccc(C(c2nnnn2-c2c(C)cccc2C)N2CCC(n3c(=O)[nH]c4ccccc43)CC2)c1OC (centres undefined)	?	?	5.8µM	-84	5.8µM
COC(=O)C1=C(c2cccc(OCc3ccccc3)c2)C[C@@H]2CC[C@H]1N2C(=O)NCc1ccc(C(C)(C)C)cc1	–	–	?	–	20.6µM
NC(Cc1ccccc1Cl)c1nn[nH]n1 (centres undefined)	–	–	–	–	–
Clc1ccc(C2=CCC[C@H]3CC[C@@H]2N3)cn1	·	·	–	·	–
COC(=O)C1=C(c2cc3ccccc3o2)C[C@@H]2CC[C@H]1N2C(=O)NCCO	–	–	–	–	–
Cc1c(C)c2c(c(C)c1OC(=O)CCC(=O)OCCO)CC[C@@](C)(CCC[C@H](C)CCC[C@H](C)CCCC(C)C)O2	·	·	10.6µM	·	?
CCCCN1C(=O)NC(=O)C2(Cc3cc(C)ccc3N(C)C2)C1=O (centres undefined)	–	–	?	–	13µM
CC(=O)OC1N=C(c2ccccc2Cl)c2cc(Br)ccc2NC1=O (centres undefined)	–	–	?	-71.4	?
c1cc2cc(c1)C[n+]1ccc(c3ccccc31)NCc1ccc(cc1)CNc1cc[n+](c3ccccc13)C2	·	·	9.4µM	·	6.7µM
COC(=O)C1=C(c2ccc(OC(F)(F)F)cc2)C[C@@H]2CC[C@H]1N2C(=O)NCc1cccc2ccccc12	?	–	?	-70.9	?
O=C(C[C@@H]1NCCC[C@H]1O)Cn1cnc2cc(Br)c(Cl)cc2c1=O	·	·	–	·	–
COC(=O)C1=C(c2ccc(OC)c(OC)c2)C[C@@H]2CC[C@H]1N2C(=O)N1CCOCC1	–	?	21µM	–	?
Cn1ncc(Cl)c1C(=O)N1CCC2(CC1)OCCO2	–	–	–	–	–
CCOC(=O)C(O)(c1ccc(N(CC)S(=O)(=O)c2ccccc2)cc1)C(F)(F)F (centres undefined)	–	–	?	–	?
C[C@]12CC[C@H](O)CC1=CC[C@@H]1[C@@H]2CC[C@]2(C)C(=O)CC[C@@H]12	–	–	?	–	?
CCN(c1ccccc1)S(=O)(=O)c1ccc(C(=O)NCC(c2ccccc2OC)N2CCCC2)cc1 (centres undefined)	–	–	?	–	?
CC12CN3CCN(C1)CC(C)(C3)C2=NO	–	–	–	–	–
CC1(C)Cc2c(c(N3CCOCC3)nc3sc4c(NCc5ccccc5)nnnc4c23)CS1	–	–[9.24 µM]	16.4µM	–	23.1µM
ClCCN(CCCl)c1ccc(C=NNc2ncccn2)cc1	–	–	4.6µM	–	5.2µM
C/C=C(\C)C(=O)N[C@@H](c1ccccc1)[C@@H](O)C(=O)O[C@H]1C[C@@]2(O)[C@@H](OC(=O)c3ccccc3)C3[C@](C)(C(=O)[C@H](O)C(=C1C)C2(C)C)[C@@H](O)C[C@H]1OC[C@@]31OC(C)=O (some centres undefined)	0.0058µM	0.0411µM	0.0461µM	–	0.164µM
CCCCc1nc2ccccc2c(=O)n1-c1ccccc1O	–	–	?	–	?
O=c1cccc2n1C[C@H]1C[C@@H]2CN2CCCC[C@@H]12	–	–	–	–	–
SMILES	HT1080 IDH1KD tx	HT1080NT lethal	DT40 TDP1 CPT	IL-1B inflam inh	DT40 TDP1 no CPT
C=C(C=O)CC1CC(O)[C@]2(C)OC3CC4OC5C[C@]6(C)O[C@]7(C)CCC8OC9C[C@]%10(C)OC%11C(C)=CC(=O)OC%11CC%10OC9C[C@@H](C)C8OC7CC6O[C@]5(C)CC5OC5C4OC3CC2O1 (some centres undefined)	·	?	0.41µM	-104	0.37µM
Oc1ccc(Cl)c(Cl)c1Cl	–	–	–	–	–
COc1ccc(CCN(C)Cc2c(F)cccc2F)cc1OC	–	–	–	–	–
Nc1c(C(=O)NCc2ccco2)c2nc3ccccc3nc2n1Cc1ccc(F)cc1	?	16µM	15µM	?	?
Cc1cc(C)c(NC2=NCCS2)cc1C	–	–	–	–	?
CCCn1c(C(=O)c2ccccc2)nc2ccccc21	–	–	–	–	–
CN(C)C1(CNC(=O)c2ccc(NS(=O)(=O)c3ccc(Cl)c(Cl)c3)cc2)CCCCC1	–	–	?	–	?
O=C(Nc1nccs1)C(Cl)(Cl)Cl	–	–	–	–	–
C[C@]12CC[C@H](O)CC1=CCC1C2CC[C@]2(C)C(=O)CC[C@@H]12 (some centres undefined)	·	·	30µM	·	30µM
CC(=O)c1cn(CC(=O)NCCc2c[nH]c3ccccc23)c2ccccc12	–	–	16.4µM	–	23.1µM
CC(C)NC[C@H](O)c1ccc(N)c(C#N)c1	·	·	–	·	–
COC(=O)[C@]12CCC(C)(C)C[C@H]1[C@H]1C(=O)C=C3[C@@]4(C)C=C(C#N)C(=O)C(C)(C)[C@@H]4CC[C@@]3(C)[C@]1(C)CC2	·	·	1.2µM	·	1.1µM
COc1ccccc1-n1c(Cc2ccccc2)nc2ccccc2c1=O	–	–	–	?	–
Cc1cccc(-n2c(-c3cccs3)nc3ccccc3c2=O)c1	–	–	16µM	–	?
CC(C)N1C(=O)CCC1C(=O)N1CCC2(CC1)OCCO2 (centres undefined)	–	–	–	–	–
Cc1ccc(P(=O)(O)c2ccc(C)cc2)cc1	–	–	?	–	?
O=C(N/N=C/c1c(O)n(Cc2ccc(F)cc2)c(=O)[nH]c1=O)c1ccccc1O	?	?	13µM	–	?
CCCCC/C=C\C/C=C\C/C=C\C/C=C\CCCC(=O)O	·	·	30µM!	·	24µM!
COc1ccc([N+](=O)[O-])cc1N=Cc1c(O)n(CCc2ccccc2)c(=O)n(C(C)C)c1=O	–	–	?	–	16µM
O=C(/C=C/c1ccc2c(c1)OCO2)c1c(O)n(CCc2ccccc2)c(=O)[nH]c1=O	–	–	?	–	?
COc1ccc(NC(=O)N2CCCC3(CCN(C(=O)Oc4ccccc4)CC3)C2)cc1	·	·	–	·	–
COC(=O)C1=C(c2ccccc2OCc2ccccc2)C[C@@H]2CC[C@H]1N2C(=O)NCc1cccc(F)c1	–	–	?	?	?
CCOc1ccccc1N(CC(=O)NCCc1ccc(OC)cc1)S(=O)(=O)c1ccc(C)cc1	–	–	10µM	–	8.2µM
[O]=[Cr](=[O])([OH])[O][Cr](=[O])(=[O])[OH]	·	·	?	·	16.8µM

Source: PubChem (National Center for Advancing Translational Sciences (NCATS))
